About 83,000 compounds went through this panel and 20% of them were active in at least one assay; those are over-represented in the sample as a whole.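 The test compound was applied at a single concentration to cells in 96-well plates for 48 hours, and percent growth was recorded.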 Unmarked numbers belong to inactive results. Calls of active or inactive are those of the source. How the source made its calls: active means growth percent below 10; inactive means the rest.
Tested on: EKVX NSCLC
Assay: NCI-60 one-dose screen, 48 h (100 = growth as untreated, 0 = no growth, -100 = all killed)
Conditions: 10 µM unless noted

SMILES | growth
Nc1ccc(C2=Nc3cccc4cccc(c34)S2)cc1 | 67.3%
COc1cc2c(cc1OCCCOc1ccc(-c3cc4ccccc4c4ccccc34)cc1)N=C[C@@H]1CCCN1C2=O | -74.1% (active)
O=C(CCc1nnc(Cn2ccnc2)o1)c1nc2ccccc2[nH]1 | 99.2%
O=C(COC(=O)[C@H](C[Se][Se]C[C@H](NC(=O)c1ccc(Br)cc1F)C(=O)OCC(=O)c1ccc(F)cc1)NC(=O)c1ccc(Br)cc1F)c1ccc(F)cc1 | -69.9% (active)
COc1ccc2[nH]cc(/C=C3/C(=O)Nc4ccc(Cl)cc43)c2c1 | 46.2%
Cc1cccc(Cl)c1NC(=O)c1ccc2nc(NC(=O)NC3CC(C)(C)NC(C)(C)C3)sc2c1 | 94.5%
NNC(=O)C1CC2c3ccccc3C1c1ccccc12 (stereo not given) | 115%
Cn1[nH]cc(/C=N/C(N)=O)c1=O | 123%
COc1ccc2[nH]c(-c3ccccc3)cc2c1 | 94.5%
CCCCn1c(Cc2ccc(Cl)cc2)nc2cc(OC)c(OC)cc2c1=O | 59.1%
c1coc([C@@H]2C[C@@H]3Cc4ccc5ccccc5c4N2O3)c1 | 103%
CC(O)c1nc2c(c(=O)n(C)c(=O)n2C)n1C (stereo not given) | 111%
Nc1ccccc1-c1ccc([N+](=O)[O-])cc1 | 74.6%
C=C(C[C@](O)(C(=O)/C=C/c1ccc(Cl)cc1)C(=O)OC)c1ccccc1 | 82.8%
N#Cc1ccc(NC(=O)Nc2ccc(Oc3ccc(NC(=O)Nc4ccc(C#N)cc4)cc3)cc2)cc1 | 34.1%

— PubChem BioAssay (NCI)
